# Data reported in PubChem BioAssay AID504333 (National Center for Advancing Translational Sciences (NCATS), 2011).
# Hit rate of the full screen: of about 360,000 compounds, about 16,000 (4.4%) were called active. Where a call stands in place of a potency, no number is given. Inconclusive results (about 9%) are left out. The call rests on the fitted dose curve; in most records, active means well fitted inhibition curve with a large enough effect; inconclusive means small, poorly fitted or top-dose-only effect; inactive means no such curve, though single readings can be large or run the other way. This excerpt belongs to a sample that is enriched for actives.
# Target: Bromodomain adjacent to zinc finger domain protein 2B (Homo sapiens) (UniProt Q9UIF8)
# Sequence (Q9UIF8 whole entry, looked up, the tested form may be a part): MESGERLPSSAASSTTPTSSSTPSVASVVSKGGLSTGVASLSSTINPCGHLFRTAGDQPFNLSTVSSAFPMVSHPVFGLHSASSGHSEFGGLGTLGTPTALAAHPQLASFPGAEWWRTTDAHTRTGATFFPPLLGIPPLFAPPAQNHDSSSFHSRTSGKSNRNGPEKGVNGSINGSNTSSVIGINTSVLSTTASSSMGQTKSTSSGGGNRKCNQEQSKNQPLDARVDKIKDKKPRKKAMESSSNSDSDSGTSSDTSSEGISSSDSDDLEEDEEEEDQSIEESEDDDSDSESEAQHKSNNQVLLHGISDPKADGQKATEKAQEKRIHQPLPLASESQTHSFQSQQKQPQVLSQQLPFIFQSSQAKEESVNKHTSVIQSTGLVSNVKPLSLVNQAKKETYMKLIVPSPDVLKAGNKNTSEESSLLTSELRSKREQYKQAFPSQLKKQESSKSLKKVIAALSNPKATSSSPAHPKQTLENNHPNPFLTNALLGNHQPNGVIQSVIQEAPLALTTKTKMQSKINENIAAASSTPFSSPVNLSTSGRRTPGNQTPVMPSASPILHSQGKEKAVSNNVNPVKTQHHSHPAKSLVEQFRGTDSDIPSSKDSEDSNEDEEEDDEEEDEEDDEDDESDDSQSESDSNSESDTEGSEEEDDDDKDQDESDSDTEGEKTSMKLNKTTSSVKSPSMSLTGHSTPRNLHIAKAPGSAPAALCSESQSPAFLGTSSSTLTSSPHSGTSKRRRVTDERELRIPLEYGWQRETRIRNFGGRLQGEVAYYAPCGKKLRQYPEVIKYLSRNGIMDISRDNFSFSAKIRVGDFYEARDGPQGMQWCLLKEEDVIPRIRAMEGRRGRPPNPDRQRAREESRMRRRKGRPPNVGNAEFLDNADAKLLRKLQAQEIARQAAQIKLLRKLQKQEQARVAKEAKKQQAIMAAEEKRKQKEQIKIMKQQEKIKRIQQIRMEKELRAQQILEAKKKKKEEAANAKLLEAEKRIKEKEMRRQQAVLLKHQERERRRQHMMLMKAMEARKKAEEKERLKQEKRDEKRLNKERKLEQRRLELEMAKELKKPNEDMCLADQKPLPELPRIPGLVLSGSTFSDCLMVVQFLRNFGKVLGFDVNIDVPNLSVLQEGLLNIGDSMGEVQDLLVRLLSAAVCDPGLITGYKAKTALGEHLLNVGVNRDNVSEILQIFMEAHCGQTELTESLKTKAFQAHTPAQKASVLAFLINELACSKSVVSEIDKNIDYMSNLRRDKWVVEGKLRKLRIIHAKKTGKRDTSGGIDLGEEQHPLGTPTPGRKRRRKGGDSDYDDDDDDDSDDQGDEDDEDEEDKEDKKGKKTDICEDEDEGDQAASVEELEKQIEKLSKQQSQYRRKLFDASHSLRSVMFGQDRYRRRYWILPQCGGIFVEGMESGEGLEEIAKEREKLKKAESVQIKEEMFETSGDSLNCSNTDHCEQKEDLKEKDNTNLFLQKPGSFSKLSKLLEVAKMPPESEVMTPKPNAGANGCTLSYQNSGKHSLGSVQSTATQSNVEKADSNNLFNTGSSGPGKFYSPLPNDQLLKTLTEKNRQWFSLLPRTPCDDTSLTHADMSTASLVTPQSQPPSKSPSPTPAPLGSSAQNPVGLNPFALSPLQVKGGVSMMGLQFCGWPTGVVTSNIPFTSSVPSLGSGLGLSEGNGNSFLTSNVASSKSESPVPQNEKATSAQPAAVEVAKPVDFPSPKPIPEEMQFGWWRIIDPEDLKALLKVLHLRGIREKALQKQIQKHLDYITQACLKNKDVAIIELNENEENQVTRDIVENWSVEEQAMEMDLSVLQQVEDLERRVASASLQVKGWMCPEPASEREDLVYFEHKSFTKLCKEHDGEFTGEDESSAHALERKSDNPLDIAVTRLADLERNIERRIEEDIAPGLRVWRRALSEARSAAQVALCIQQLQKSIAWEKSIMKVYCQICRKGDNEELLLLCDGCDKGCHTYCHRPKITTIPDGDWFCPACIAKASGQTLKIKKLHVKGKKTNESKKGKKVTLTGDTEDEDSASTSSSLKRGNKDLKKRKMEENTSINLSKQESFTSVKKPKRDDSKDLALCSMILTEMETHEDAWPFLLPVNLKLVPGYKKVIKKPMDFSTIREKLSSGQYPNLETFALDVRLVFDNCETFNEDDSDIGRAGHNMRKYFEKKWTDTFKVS
# Assay: qHTS Assay for Inhibitors of BAZ2B; further: nearly all actives have a fitted effect of over 60% in size
# Conditions: AlphaScreen BAZ2B-H3K14Ac peptide displacement; series mostly up to 114 µM
# Text: BAZ2B (bromodomain adjacent to zinc finger domain, 2B) belongs to a family of ubiquitously expressed bromodomain containing proteins, which biological function has not yet been elucidated. […] The interaction of BAZ2B with ISWI mediated by the BAZ1 motif has recently been described. […] The protocol is based on the AlphaScreen (PerkinElmer) displacement assay developed by NCGC [5], but uses the peptide ligand Biot-H3K14Ac, a high affinity binding partner for BAZ2B, in an AlphaScreen format. Although AlphaScreen has significant advantages with its utility in a variety of epigenetic target assays, the primary screening data provided in this deposition should be used with caution due to the prevalence of screening artifacts. The top compound concentration tested was 110uM in this assay, which increases number of actives and potential artifacts. An AlphaScreen counterscreen is highly recommended to be run against any putative actives to eliminate non-specific artifacts. Alternatively, one can use other AlphaScreen assays in PubChem to filter out promiscuous hits. Eberharter, A. et al. ACF1 improves the effectiveness of nucleosome mobilization by ISWI through PHD-histone contacts. The EMBO journal 23, 4029-4039. 2004. PMID: 15457208 [2] Jones, M.H. et al. A novel family of bromodomain genes. Genomics 63, 40-45. 2000. PMID: 10662543 [3] Yasgar, et al. Compound Management for Quantitative High-Throughput Screening. JALA. 2008 Apr;13(2):79-89. PMID: 18496600 [4] Inglese, et al. Quantitative high-throughput screening: a titration-based approach that efficiently identifies biological activities in large chemical libraries. Proc Natl Acad Sci. 1;103(31):11473-8. 2006. PMID: 16864780 [5] Quinn et al. A chemiluminescence-based method for identification of histone lysine methyltransferase inhibitors. Mol Biosyst 6(5): 782-8. 2010. PMID: 20567762 [6] Baell,Holloway. New substructure filters for removal of pan assay interference compounds (PAINS) from screening libraries and for their exclusion in bioassays. J Med Chem. 53(7):2719-40. 2010. PMID: 20131845 NIH Molecular Libraries Probe Production Network [MLPCN] NIH Chemical Genomics Center [NCGC] Structural Genomics Consortium (SGC) NIH Grant: 5U54 MH084681-02
# To each well of a 1,536w plate, 2ul of BAZ2B protein (final 50nM) and 1ul biotinylated histone peptide acetylated at Lys14 [b-H3(5-23)K14Ac] (final 50nM) were added in 1x PBS buffer, pH 7.4, containing 0.01% Tween-20, using a nanoliter dispenser. Formation of a protein-peptide complex proceeded at room temperature for 30 min. A Kalypsys pin-tool was employed to transfer 23 nL of library compound solution in DMSO to each well. Following a 30 min incubation of the protein-peptide complex with compounds at room temperature, a mixture of 40 ug/mL each streptavidin-coated donor and nickel chelate acceptor AlphaScreen beads (final 10 ug/mL) were added in a 1ul dispense for a final volume of 4ul. A brief centrifugation followed (1000rpm, 1 min) and were then incubated protected from the light for 20 min at room temperature. Plates were read on an EnVision multilabel plate reader using the 1,536 plate HTS AlphaScreen aperture (excitation time 80 ms, measurement time 240 ms).
# Potency means the concentration at half of the fitted maximal effect.
row,SMILES,Potency
1,CCS(=O)(=O)N1CCc2cc(C(=O)N3CCN(c4ccccc4OC)CC3)ccc21,inactive
2,COc1ccc(NC(=O)N2CCC(Cc3ccccc3)CC2)cc1,inactive
3,CC1CCN(c2ccc([N+](=O)[O-])cc2C(N)=O)CC1,inactive
4,CCOc1c(OC)cc(C2C(C#N)=C(N)Oc3n[nH]c(-c4ccncc4)c32)cc1OC (stereo not given),inactive
5,O=C(Nc1cccc2cccnc12)c1cccc(N2C(=O)CCC2=O)c1,inactive
6,COc1ccc(C(=O)Nc2nonc2-c2ccc(OC)c(OC)c2)cc1Cl,inactive
7,Nc1ccc(C(=O)Nc2ccccc2N)cc1,inactive
8,COc1ccc(CNC(=O)C(C)n2nc(C)c3c(C)n(-c4ccccc4)nc3c2=O)c(OC)c1 (stereo not given),inactive
9,COc1ccc(Cl)cc1NC(=O)CSc1nc(-c2cccs2)cc(C(F)(F)F)n1,inactive
10,O=C(O)c1ccc(/C=N/NC(=O)c2ccc(Br)cc2)cc1,inactive
11,CCc1cccc(NC(=O)c2cnc(N3CCOCC3)c3ccccc23)c1,inactive
12,O=C(O)c1cscn1,20 µM (active)
13,COc1cc(/C=N/O)cc(Br)c1OCc1cccc(Cl)c1,inactive
14,CC(=O)Nc1ccc(NC(=O)c2cc3sccc3n2Cc2ccc(F)cc2)cc1,inactive
15,CC(C)(C)NC(=O)C(=O)NN=C1CCCCCCC1,inactive
16,CCOc1ccc(OCC)c(NS(=O)(=O)c2ccc3[nH]c(=O)ccc3c2)c1,inactive
17,Cc1ccc(-n2nc(C)c(C(=O)O)c2-n2cccc2)cc1,50.1 µM (active)
18,Cc1cc(C)cc(NC(=O)CCS(=O)(=O)c2cc3c4c(c2)CCN4C(=O)CC3)c1,inactive
19,Cc1ccc(Cn2c(=O)n(-c3ccc(C)cc3)c(=O)c3c2c2cc(C)ccc2n3C)cc1,inactive
20,Cc1c2cnn(-c3ccccc3)c(=O)c2c(C)n1C(C)C(=O)Nc1ccc(Br)cc1F (stereo not given),inactive
21,Nc1nc(NCCCN2CCOCC2)nc(Nc2ccccc2)c1[N+](=O)[O-],inactive
22,CC(=O)NCC(=O)N1CCCC(C(=O)c2ccc3c4c(cccc24)CC3)C1 (stereo not given),inactive
23,CCN(CC)CCNc1ncnc2c1cnn2-c1cc(Cl)ccc1C,inactive
24,CCC(=O)OCCNc1nc(-c2ccccc2)nc2ccccc12,inactive
25,CC1CC(C)CN(CC(=O)Nc2ccc(S(N)(=O)=O)cc2)C1 (stereo not given),inactive

row,SMILES,Potency
1,COc1ccc(NC(C)=O)cc1NC(=O)CN1CCN(c2ccc(F)cc2)CC1,inactive
2,NC(=O)NC(CC(=O)NNC(=O)c1ccccn1)c1ccc(Cl)cc1 (stereo not given),inactive
3,COc1cccc(OC)c1OCCN1CCN(C(=O)c2ccco2)CC1,inactive
4,CCOC(=O)c1c(-c2ccc(OC)cc2)oc2ccc(OCc3ccc(C(=O)OC)cc3)cc12,inactive
5,Cc1ccc(S(=O)(=O)N2CCN(CC(=O)N/N=C/c3cc([N+](=O)[O-])ccc3Cl)CC2)cc1,inactive
6,Cc1oc2ccc(O)c(CN3CCCCC3)c2c1C(=O)Nc1cccc(C(F)(F)F)c1,inactive
7,CN(NS(=O)(=O)c1cccs1)c1ncc(C(F)(F)F)cc1Cl,56.2 µM (active)
8,CCCN(CCC)c1ccc(C(O)c2nnc(-c3ccccc3)o2)cc1 (stereo not given),31.6 µM (active)
9,CCc1ccc(NC(=O)c2cc(S(=O)(=O)NC3CCCCCC3)ccc2F)cc1,inactive
10,CCOC(=O)c1ccc(NC(=O)c2nc[nH]c2C(=O)NCc2ccccc2)cc1,inactive
11,CCCOc1ccc2c3c(c(=O)oc2c1OCCC)CCC3,inactive
12,CCOc1ccc(CNC(=O)C2CCCN(S(=O)(=O)N(CC)c3ccc(OCC)cc3)C2)cc1 (stereo not given),inactive
13,Cc1cccc(NC(=S)NCc2ccc3[nH]c4c(c3c2)CCCC4)c1,39.8 µM (active)
14,CCOc1cc(/C=N/NC(=O)c2cc(-c3ccccc3)nc3ccccc23)ccc1O,inactive
15,CC(=O)Nc1ccc(S(=O)(=O)Oc2ccc(/C=N/N=C3/NC(=O)C(CC(=O)O)S3)cc2)cc1 (stereo not given),50.1 µM (active)
16,C=CS(=O)c1sc(Cl)c(N2CCOCC2)c1[N+](=O)[O-] (stereo not given),39.8 µM (active)
17,CCn1ccnc1CN1CCCC(C(=O)c2ccc3c4c(cccc24)CC3)C1 (stereo not given),50.1 µM (active)
18,CC(C)(C)C1C/C(=C/c2ccco2)C(=O)/C(=C/c2ccco2)C1 (stereo not given),25.1 µM (active)
19,CC(=O)N1CCc2cc(Br)cc(S(=O)(=O)CCC(=O)NCCc3ccc(Cl)cc3)c21,inactive
20,Cc1cccc(N2CCN(c3c(CN4CCCC4)c(=O)oc4ccccc34)CC2)c1C,inactive
21,CCCCN1CC(c2nc3ccccc3n2CCCCOc2ccc(C)cc2C)CC1=O (stereo not given),inactive
22,CCOC(=O)c1ccc(NC(=O)CCS(=O)(=O)c2ccc(C)cc2)cc1,inactive
23,Cc1ccc(OCCCCN2CCCCC2)c(Br)c1,50.1 µM (active)
24,COc1cc(CN(CC2CCCO2)C(=O)c2ccccc2F)cc(OC)c1OC (stereo not given),inactive
25,COCCNC(=O)/C(C#N)=C/c1cccc(OCc2ccccc2)c1,inactive
